According to PubChem BioAssay:

molecular target: Calmodulin-1 (Homo sapiens) (UniProt P0DP23); experiment: calcium-bound CALM1 binders on microarrays, profiling panel, artefact control for SMM control-protein annotation, biochemical, small-molecule microarray, Cy5-labelled CALM1, plus calcium (AID 1112); conditions: Cy5-CALM1 binding fluorescence, higher = more signal;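 note: score merges spot fluorescence with signal to noise from triplicate slides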

SMILES	composite z-score
CCOC(=O)C[C@H]1[C@H](OC(=O)c2ccccc2-c2ccccc2)[C@@H](NC(=O)c2ccc(-c3ccccc3)cc2)c2cc(OCCCO)ccc2N1C(=O)c1ccc2ccccc2n1	-0.09
C=CCC(OC(C)=O)[C@@H]1[C@@H](N(Cc2ccc(-c3ccccc3)cc2)C(=O)Cc2ccc(F)cc2)c2cc(OCCCO)ccc2N1C(=O)Cc1ccc(OC)cc1 (stereo partly specified)	-0.124
O=C(NCC(F)(F)F)[C@@H]1c2ccccc2C(=O)N(Cc2ccc(OC(F)(F)F)cc2)[C@H]1c1ccc(CO)cc1	0.0084
COC(=O)CCCCCCC(=O)Nc1ccc(NC(=O)CCCC[P+](c2ccccc2)(c2ccccc2)c2ccccc2)cc1	-0.516
CCCCCCc1nc(C2CC2)cc2c1[Si](C(C)C)(C(C)C)OC2	0.0599
O=C1O[C@H](c2ccccc2)[C@H](c2ccccc2)N2[C@H]1[C@@H](C(=O)Nc1nc3ccccc3s1)[C@]1(C(=O)Nc3ccccc31)[C@H]2c1ccc(OCCO)cc1	-0.302
C=C(/C(=C/C[C@H](OC(=O)c1ccncc1)c1ccc(CO)o1)c1cc(C(=O)OC)ccc1OC)C(C)C	-0.748
CN(C)C(=O)[C@@]1(CCS(=O)(=O)c2ccccc2)N=C(c2ccc(OCCCO)cc2)O[C@H]1c1ccccc1	0.759
O=C1OCCC/C=C\[C@H]2OC34C=CCN(CCN5CCOCC5)C(=O)[C@H]3N(CCCCCCO)C(=O)[C@@H]4C12 (stereo partly specified)	-0.909
O=C1C2C=CC(C(O)c3ccc(Br)cc3)N(Nc3ccccc3F)C2C(=O)N1c1ccccc1 (stereo unspecified)	0.666
CCCCC(=C=CC[C@@H](O)c1ccccc1OCCO)C[C@@H](O)COCc1ccccc1	-0.0639
